In PubChem BioAssay AID720569 (National Center for Advancing Translational Sciences (NCATS), 2013):
This is one part of the list. Inconclusive results are not listed. Unmarked numbers belong to inactive results. Calls of active or inactive are those of the source. Calls come from the whole dose curve; as a rule, active = well fitted inhibition curve with a large enough effect; inconclusive = small, poorly fitted or top-dose-only effect; inactive = no such curve, though single readings can be large or run the other way.

Tested on: pyruvate kinase (Trypanosoma brucei)
Experiment: qHTS of Trypanosoma Brucei Inhibitors: Confirmatory Assay for Cherry-picked Compounds; note: nearly all actives have a fitted effect of over 70% in size
Conditions: recombinant TbPYK, Kinase-Glo ATP luminescence; series mostly up to 76.9 µM; activity change, negative = inhibition: at the top concentration
Source text: Members of the Trypanosomatidae family of parasitic protozoans cause a spectrum of diseases throughout the tropical and subtropical world. Sleeping sickness, caused by two subspecies of Trypanosoma brucei, is endemic to areas of sub-Saharan Africa, while Chagas' disease, a manifestation of Trypanosoma cruzi infection, is prevalent throughout Central and South America. In addition, many species of Leishmania are responsible for a range of cutaneous and visceral diseases, causing ulcers, destructive lesions and kalaazar, a lethal infection of the viscera. These diseases cause severe public health and economic burdens on populations that are often already caught in a tragic cycle of poverty, poor nutrition and disease. Collectively, parasites of the trypanosomatid family infect 30 million people worldwide (~500 million live in endemic areas), and account for ~130K deaths annually. Existing treatments have developed little in the past 50 years, and suffer from toxicity, poor efficacy and resistance; the goal of this project is to develop lead drugs that will be suitable for entry into pre-clinical trials. […] Glycolysis in axenically cultured T. cruzi, representing the intracellular pathogenic stage, is also essential for these parasites. {Engel, 1987} This project aims to discover and optimize selective inhibitors of the glycolytic enzyme pyruvate kinase (PYK) from Trypanosoma brucei, the parasite that causes sleeping sickness. […] Trypanosomatid PYKs show significant differences from their human counterparts including only 47-50% sequence identity and different allosteric and activation properties.{Callens, 1992} To this end, a qHTS was done against the MLSMR to discover inhibitors. NIH Molecular Libraries Probe Production Network [MLPCN] NIH Chemical Genomics Center [NCGC] Grant: MH095452 PI Name: Malcolm Walkinshaw, University of Edinburgh
Two uL of TbPYK/substrate buffer (columns 1-3, 5-48) are dispensed into Greiner white solid bottom 1536-well assay plates; column 4 receives only TEA buffer as 0x TbPYK controls. Compounds are then transferred via Kalypsys pin tool equipped with 1536-pin array (10 nL slotted pins, V&P Scientific, San Diego, CA). Following addition of compound, 2 uL of ADP (130 uM final concentration, all columns) is added to initiate the reaction. The plates are then incubated at room temperature for 45 minutes. Kinase-Glo Plus reagent is added (3 uL) and plates incubated for 10 minutes, before being transferred to a ViewLux high-throughput CCD imager (PerkinElmer) wherein single end-point measurements of luminescence are acquired using a clear filter. All reagents are diluted in an assay buffer consisting of 50 mM TEA (pH 7.2), 100 mM KCl, 10 mM MgCl2, 0.05% BSA and 0.01% Tween-20. All screening operations will be performed on a fully integrated robotic system (Kalypsys, San Diego, CA) containing one RX-130 and two RX-90 anthropomorphic robotic arms (Staeubli, Duncan, SC). Library plates will be screened starting from the lowest and proceeding to the highest concentration. Vehicle-only plates, with DMSO being pin-transferred to columns 5-48, will be inserted uniformly at the beginning and the end of each library in order to monitor and record any shifts in the background, which can be affected by reagent dispensers or loss in enzyme activity over time. Screening data will be corrected, normalized, and concentration-effect relationships will be derived by using publicly-available curve fitting algorithms developed in-house (http://ncgc.nih.gov/pub/openhts).
% is set by controls: 0 for no effect and ±100 for the full control effect; potency is the fitted concentration of half-maximal effect.

Compound | Potency | activity change, negative = inhibition
O=c1[nH]c2ccccc2n2c(-c3ccccc3)nnc12 | 0.126 µM (active) | 
C=CCn1c(=S)[nH]c2scc(-c3ccco3)c2c1=O | 14.1 µM (active) | 
Cc1cc(C2=NNC(=Nc3ccc(S(=O)(=O)N4CCOCC4)cc3)SC2)c(C)n1CC1CCCO1 (centres undefined) | 11.2 µM (active) | 
Cc1cc(C#N)c(SCC(N)=O)nc1-c1ccc(F)cc1 | 2.82 µM (active) | 
COc1cccc(C(=O)Nc2ccc(N3CCCC3)cc2)c1 | 20 µM (active) | 
COC(=O)/C=C\C(=O)Nc1cccc([N+](=O)[O-])c1 |  | -92%
Oc1c(CN2CCOCC2)ccc(CN2CCOCC2)c1O | 20 µM (active) | 
O=C(CCCCCn1c(=S)[nH]c2ccsc2c1=O)NC1CCCCC1 | 14.1 µM (active) | 
N#Cc1c(N2CCCCC2)nc(N)c2c(N)nc(SCC(=O)O)cc12 | 31.6 µM (active) | 
Cc1cccc(-n2c(N)c(C(=O)N3CCN(C)CC3)sc2=S)c1 | 1 µM (active) | 
CSc1c(SCc2ccccc2)cnn(Cc2ccccc2)c1=O | 17.8 µM (active) | 
CN(c1ccccc1)S(=O)(=O)c1cccc(NC(=O)Cc2ccc(Cl)cc2)c1 | 6.31 µM (active) | 
O=c1ccc2c(-c3ccccc3S(=O)(=O)O)c3ccc(O)c(O)c3oc-2c1O | 8.91 µM (active) | 
c1ccc(-c2nnc3n2NC(c2ccc4c(c2)OCO4)S3)cc1 (centres undefined) | 0.0708 µM (active) | 
Cc1nonc1C(=O)N/N=C/c1ccc(O)cc1 | 15.8 µM (active) | 
NC(=O)c1c(Nc2nc3c(F)cccc3s2)sc2c1CCCC2 | 4.47 µM (active) | 
Cc1ccc(/C=C/C(=O)Nc2ccc([N+](=O)[O-])c(NC(=O)/C=C/c3ccc(C)o3)c2)o1 | 17.8 µM (active) | 
O=C(CSc1ccc(-c2ccco2)nn1)Nc1cccc(F)c1 | 15.8 µM (active) | 
O=C(CN1CCN(c2ccc(O)cc2)CC1)Nc1ccc(-c2ccccc2)cc1 | 28.2 µM (active) | 
COc1ccc(Cc2nnc(NS(=O)(=O)Cc3ccccc3)s2)cc1 |  | -17.7%
CC(=O)N1CC[n+]2c(-c3ccc([N+](=O)[O-])cc3)csc21 | 1.78 µM (active) | 
COc1cc(C2CC(=O)N3CN(Cc4ccccc4)CSC3=C2C#N)ccc1OCc1ccccc1 (centres undefined) | 0.126 µM (active) | 
O=C(Nc1ccc(S(=O)(=O)N2CCOCC2)cc1)c1ccc2ncsc2c1 | 10 µM (active) | 
O=C(CN1CCN(c2ccc(O)cc2)CC1)Nc1cc(S(=O)(=O)N2CCOCC2)ccc1Cl | 14.1 µM (active) | 
Cc1nc2ccc(S(=O)(=O)NCC(=O)O)cc2s1 | 6.31 µM (active) | 
Cc1ccc(C)c2c1cc(C)c1nnc(SCC(=O)Nc3cccc(C(=O)O)c3)n12 | 2.24 µM (active) | 
COCCNC(=O)Nc1ccc2nc(-c3ccco3)c(-c3ccco3)nc2c1 | 11.2 µM (active) | 
O=C1C=CC(=O)N1c1ccc(N2CCCCC2)cc1 | 7.08 µM (active) | 
Cc1c(C)c(C)c(S(=O)(=O)N2CCC3(CC2)OCCO3)c(C)c1C |  | 5.05%
